A short description of test [1]: CCTE_Harrill_HTTr_Viability_MCF7: CCTE's 6-hour Cell Viability Assessment for the High-Throughput Transcriptomics (HTTr) Platform, in MCF-7 cells cultured in DMEM + 10% fetal bovine serum, Harrill Lab (AID 2284010). The method, boiled down:
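Cells were dosed with chemicals in an eight-point dilution series, imaged 6 hours later for propidium iodide uptake, and the endpoint was analyzed by bidirectional fitting against DMSO as negative control.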

A short description of test [2]: CCTE_Harrill_HTTr_Apoptosis_MCF7: CCTE's 6-hour Apoptosis Assessment for the High-Throughput Transcriptomics (HTTr) Platform, in MCF-7 cells cultured in DMEM + 10% fetal bovine serum, Harrill Lab (AID 2284011). The method, boiled down:
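High-content imaging of CellEvent Caspase 3/7 Green signal follows a six-hour exposure, with eight concentrations per chemical. MCF-7 cells grown in DMEM plus 10% fetal bovine serum; activity fitted in both directions against DMSO.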

The nature of test [3]: CCTE_Harrill_HTTr_CellCount_MCF7: CCTE's Cell Proliferation Assessment for the High-Throughput Transcriptomics (HTTr) Platform, Harrill Lab (AID 2284012; active = hit-call score of the fitted dose curve at least 0.9, where 1 is the maximum;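 note: count of Hoechst-stained nuclei per well by high-content imaging in MCF-7 cells; cells exposed to compound for six hours; intended direction is loss of nuclei count meaning fewer cells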). The method, boiled down:
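Chemicals in eight-point dilution series are added to MCF-7 cells for six hours, nuclei are stained with Hoechst and imaged, and per-well nuclei counts are fitted in both directions relative to DMSO controls.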

The target in test [4] is Estrogen receptor (Homo sapiens) (UniProt P03372). Description: CCTE_Deisenroth_AIME_96WELL_LUC_Active: CCTE's 96-well Estrogen Receptor Transactivation Assay with AIME metabolic competence (ERTA luciferase; metabolism positive), Deisenroth Lab (AID 2284023; active = hit-call score of the fitted dose curve at least 0.9, where 1 is the maximum). The method, boiled down:
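Chemicals pre-incubated 2 h with alginate-immobilized phenobarbital/beta-naphthoflavone-induced male Sprague Dawley rat liver S9, then medium transferred to VM7Luc4E2 cells for 24 h luciferase read-out. 10-point series 0.002 - 200 uM; fitted relative to 17beta-estradiol.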

For test [5] the target is unchanged. The experiment in a line: CCTE_Deisenroth_AIME_96WELL_LUC_Inactive: CCTE's 96-well Estrogen Receptor Transactivation Assay without AIME metabolic competence (ERTA luciferase; metabolism negative), Deisenroth Lab (AID 2284025; active = hit-call score of the fitted dose curve at least 0.9, where 1 is the maximum). The essentials: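 VM7Luc4E2 breast cells, luciferase read 24 h after dosing with medium pre-incubated 2 h on alginate-water lids (metabolism negative). 10-point series 0.002–200 uM, single technical replicate, n≥4; fit relative to 17beta-estradiol.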

Test [6] is described as follows: CCTE_Deisenroth_AIME_96WELL_CTox_Active: Cytotoxicity Assessment (CTOX) in CCTE's 96-well Estrogen Receptor Transactivation Assay with AIME metabolic competence (metabolism positive), Deisenroth Lab (AID 2284028; active = hit-call score of the fitted dose curve at least 0.9, where 1 is the maximum). The essentials: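 Chemicals (0.002–200 uM) were first incubated 2 h with alginate-immobilized phenobarbital/beta-naphthoflavone-induced male rat liver S9; conditioned medium then went onto VM7Luc4E2 cells for 24 h, with viability read by protease-substrate fluorescence, fitted bidirectionally.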

Test [7] in a line: CCTE_Shafer_MEA_dev_per_burst_spike_percent: CCTE's Neural Network Formation Assay for Percent of Spikes in a Burst, Shafer Lab (AID 2284032). The method, boiled down: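 Rat primary cortical neurons on 16-electrode MEA wells, dosed from plating day 0 for 12 days with renewal on DIV 5 and 9; spikes-in-bursts percentage averaged over bursting electrodes, collapsed as AUC across days 5, 7, 9, 12; loss direction versus DMSO.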

For test [8], the target named is Estrogen receptor (Homo sapiens) (UniProt P03372). The experiment in a line: CCTE_Deisenroth_AIME_384WELL_LUC_Active: CCTE's 384-well Estrogen Receptor Transactivation Assay with AIME metabolic competence (ERTA luciferase; metabolism positive), Deisenroth Lab (AID 2284030; active = hit-call score of the fitted dose curve at least 0.9, where 1 is the maximum). The essentials: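 VM7Luc4E2 breast cells were given, for 24 hours, medium pre-incubated for 2 hours with parent chemical (0.002-200 uM, 10 concentrations) and alginate-encapsulated phenobarbital/beta-naphthoflavone-induced rat hepatic S9. Luciferase gain of signal was fitted against 17beta-estradiol; n=4 or more.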
Estrogen receptor (Homo sapiens), sequence (P03372 whole entry, looked up): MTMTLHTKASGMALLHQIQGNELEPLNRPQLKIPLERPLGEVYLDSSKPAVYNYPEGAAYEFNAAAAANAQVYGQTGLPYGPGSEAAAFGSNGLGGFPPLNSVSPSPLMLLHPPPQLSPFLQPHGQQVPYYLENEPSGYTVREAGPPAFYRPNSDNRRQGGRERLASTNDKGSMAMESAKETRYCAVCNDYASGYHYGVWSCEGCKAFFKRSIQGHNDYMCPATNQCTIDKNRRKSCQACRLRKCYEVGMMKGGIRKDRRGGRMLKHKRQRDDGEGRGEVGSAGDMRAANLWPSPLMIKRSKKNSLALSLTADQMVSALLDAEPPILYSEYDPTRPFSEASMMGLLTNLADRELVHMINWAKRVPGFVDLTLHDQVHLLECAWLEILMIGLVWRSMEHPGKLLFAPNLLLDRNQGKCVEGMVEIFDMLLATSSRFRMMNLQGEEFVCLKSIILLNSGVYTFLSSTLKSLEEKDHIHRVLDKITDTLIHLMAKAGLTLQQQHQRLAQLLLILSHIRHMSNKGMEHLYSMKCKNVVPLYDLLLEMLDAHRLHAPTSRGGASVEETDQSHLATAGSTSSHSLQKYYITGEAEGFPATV

The nature of test [9]: CCTE_Deisenroth_AIME_384WELL_CTox_Active: Cytotoxicity Assessment (CTOX) in CCTE's 384-well Estrogen Receptor Transactivation Assay with AIME metabolic competence (metabolism positive), Deisenroth Lab (AID 2284037; active = hit-call score of the fitted dose curve at least 0.9, where 1 is the maximum;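 note: activity means signal loss indicating cell death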). The method, boiled down:
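Chemicals pre-incubated 2 hours with alginate-immobilised phenobarbital/beta-naphthoflavone-induced male Sprague Dawley rat liver S9, then conditioned medium applied 24 hour to VM7Luc4E2 cells. Viability by fluorogenic protease substrate; 10-point series 0.002 - 200 uM.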

A short description of test [10]: CCTE_Shafer_MEA_acute_burst_number: CCTE's Neural Acute Assay for Single-Electrode Bursts, Shafer Lab (AID 2284013). The essentials:
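Primary rat cortical neurons on 16-electrode MEA wells, treated on DIV 13 or 15 with compound at 0.03-40 uM. Single-electrode burst count from 40-min recordings at 37 C before and after exposure; percent change from baseline per well, DMSO negative control.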

Test [11] in a line: CCTE_Shafer_MEA_acute_burst_duration_mean: CCTE's Neural Acute Assay for Mean Burst Duration, Shafer Lab (AID 2284014).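 Note: hits are decreases in mean burst duration relative to DMSO controls.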 The method, boiled down: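 Rat primary cortical neurons on 48-well MEA, treated at DIV 13 or 15 with 0.03-40 uM in at least 3 wells. Value is percent change in mean burst duration, comparing 40 min recordings at 37 C before and during exposure.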
Test [12] is described as follows: CCTE_Shafer_MEA_acute_per_burst_spike_number_mean: CCTE's Neural Acute Assay for Average Number of Spikes Per Burst, Shafer Lab (AID 2284015).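 Note: hits are decreases in mean spikes per burst versus baseline.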 The method, boiled down: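 Primary rat cortical neurons on 48-well MEA plates, treated on DIV 13 or 15 at 0.03-40 uM. Spontaneous activity recorded 40 min before and 40 min after compound at 37 C; percent change in mean spikes per single-electrode burst per well, fitted in the loss direction versus DMSO.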

The nature of test [13]: CCTE_Shafer_MEA_acute_interburst_interval_mean: CCTE's Neural Acute Assay for Mean Interburst Interval, Shafer Lab (AID 2284016).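 Note: percent change of mean interburst interval versus each well's own pre-dose baseline; curves fitted for decrease in interburst interval relative to DMSO.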 The essentials: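 Primary rat cortical neurons on 16-electrode MEA wells were recorded 40 min at baseline on DIV 13 or 15, then 40 min after compound (0.03-40 uM), at 37 C. Value is percent change in mean interburst interval per well, DMSO as negative control.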

The nature of test [14]: CCTE_Shafer_MEA_acute_per_network_burst_spike_number_mean: CCTE's Neural Acute Assay for Average Number of Spikes in a Network Burst, Shafer Lab (AID 2284019). The method, boiled down: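 Rat primary cortical neurons on 48-well MEA at DIV 13 or 15, 37 C; compounds 0.03-40 uM, at least three wells each. 40-min baseline then 40-min exposure recording; percent change in mean spikes per network burst.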

Test [15] is described as follows: CCTE_Shafer_MEA_acute_per_network_burst_spike_number_std: CCTE's Neural Acute Assay for Standard Deviation of Number of Spikes in a Network Burst, Shafer Lab (AID 2284020).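 Note: fitted for decrease in spike-number SD versus DMSO so actives lower it.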 The essentials: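 Rat primary cortical neurons on 48-well MEA (16 electrodes/well), treated DIV 13 or 15 at 0.03-40 uM, ≥3 wells per compound. 40 min recordings at 37 C before and after dosing; value is percent change in network-burst spike-number SD, negative direction vs DMSO.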

Test [16] can be described thus: CCTE_Shafer_MEA_acute_per_network_burst_electrodes_number_mean: CCTE's Neural Acute Assay for Mean Number of Electrodes in a Network Burst, Shafer Lab (AID 2284021).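 Note: curves fitted for decreases only so hits reduce electrodes per burst.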 The essentials:
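Percent change from baseline was computed as mean electrode count per network burst, comparing 40 min recordings before and during compound (0.03-40 uM) exposure. Cultures were rat cortical neurons at DIV 13 or 15, recorded on MEAs at 37 C with an adaptive 8x rms threshold.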

A short description of test [17]: CCTE_Shafer_MEA_acute_network_burst_percentage: CCTE's Neural Acute Assay for Percentage of Network Bursts, Shafer Lab (AID 2284022).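 Note: curves fitted for loss so actives lower network burst percentage.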 The essentials: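 Network burst percentage (spikes in network bursts divided by total spikes) recorded at 37 C over 40 min baseline and 40 min after compound, 0.03-40 uM, in rat cortical cultures at DIV 13 or 15. Analysed as percent change from baseline versus DMSO.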

The nature of test [18]: CCTE_Shafer_MEA_acute_cross_correlation_HWHM: CCTE's Neural Acute Assay for Cross Correlation at Half Width at Half Maximum, Shafer Lab (AID 2284026).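 Note: spontaneous network firing of rat primary cortical neurons on multiwell microelectrode arrays; percent change per well from pre-dose baseline in spike cross-correlogram half width; hits are a decrease in cross-correlogram half width relative to DMSO.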 The essentials: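 Per-well percent change in cross-correlogram half width at half maximum, derived from 40-min recordings before and after compound (0.03-40 uM) at 37 C. Cultures were rat cortical neurons, DIV 13 or 15, with adaptive spike detection at 8x rms.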

SMILES strings stand for the structures. Inconclusive results are not listed. Active and inactive are the calls of the source. Rule for the calls, unless noted: active = hit-call score of the fitted dose curve at least 0.9, where 1 is the maximum; inactive = score below 0.9.

The source of these data is PubChem BioAssay (EPA / NIEHS).

Take `CCOC(=O)N1CCC(=C2c3ccc(Cl)cc3CCc3cccnc32)CC1`: the result in test [1], in test [2] and in test [3] was inactive.

`C#CC1(O)CC[C@H]2[C@@H]3CCC4=CCCC[C@@H]4[C@H]3CC[C@@]21C` (stereo partly specified): the result in [1] and in test [2] was inactive.

On to `O=C(O)c1ccccc1Nc1cccc(C(F)(F)F)c1`, for which the result in test [1] and in [2] was inactive.

Regarding `O=C1c2cccc(O)c2C(=O)c2c(O)cc(CO)cc21`, the result in test [1], in test [2] and in [3] was inactive.

Consider `Cc1cccc(N(C)C(=S)Oc2ccc3ccccc3c2)c1`, for which the result in test [1] and in test [2] was inactive.

In the case of `CCCCCC/C=C\CCCCCCCC(=O)O`, the outcome in test [1], in test [2] and in test [3] was inactive.

Take `Cc1c(C)c([N+](=O)[O-])c(C(C)(C)C)c([N+](=O)[O-])c1C`: the outcome in [1] and in test [2] was inactive.

For `O=c1[nH]c(=O)c2[nH]c(=O)[nH]c2[nH]1`, the outcome in test [1], in [2] and in test [3] was inactive.

As to `NC(=O)c1ccccc1O`, the outcome in test [1], in [2] and in test [3] was inactive.

As to `CCCNC(=O)NS(=O)(=O)c1ccc(Cl)cc1`, the outcome in test [1] and in [2] was inactive.

As for `O=C1CCCCCCCCCCC(=O)OCCO1`, the result in test [1] and in [2] was inactive.

Consider `CC(C)(Oc1ccc(C2CC2(Cl)Cl)cc1)C(=O)O` (stereo unspecified), for which the outcome in test [1], in test [2] and in [3] was inactive.

As to `Cc1ccc(C(C)(C)C)cc1`, the result in [1], in test [2] and in [3] was inactive.

As to `CCC(=O)Oc1ccc(/C(CC)=C(\CC)c2ccc(OC(=O)CC)cc2)cc1`, the result in test [1], in test [2] and in [3] was inactive.

In the case of `COc1ccc(-c2coc3cc(O)ccc3c2=O)cc1`, the AC50 in [4] is 6.69 µM (active); in test [5], 5.41 µM (active). In addition, the molecule was called inactive in [6].

With `Nc1ncn([C@@H]2O[C@H](CO)[C@@H](O)[C@H]2O)c(=O)n1`, the outcome in [7] was inactive.

Regarding `O=S(=O)(O)c1ccccc1C=Cc1ccc(-c2ccc(C=Cc3ccccc3S(=O)(=O)O)cc2)cc1`, in test [8], the molecule was classed as inactive.

`Oc1ccc(Cl)cc1Cc1cc(Cl)ccc1O`: the result in test [1] and in test [2] was inactive. Moreover, the AC50 in test [9] is 102 µM (active).

Regarding `O=S1(=O)OC(c2ccc(O)cc2)(c2ccc(O)cc2)c2ccccc21`, the outcome in test [8] and in test [9] was inactive.

Take `CC1(C)S[C@@H]2[C@H](NC(=O)COc3ccccc3)C(=O)N2[C@H]1C(=O)O`: in test [7], the molecule was classed as inactive.

In the case of `Nc1ccc(N)c(Cl)c1`, the call in test [10], in test [11], in test [12], in test [13], in test [14] and in [15] was inactive. The molecule was classed as inactive in test [16], in [17] and in test [18].
